The supplement of paper PMC6992640
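Also: cells dissociated from PDX tumors propagated in female NSG mouse mammary fat pads, vehicle control 0.1% DMSO.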

Each compound was assayed on HCI01 (cells of a triple-negative basal-like breast cancer xenograft) (assay: cell viability (% of vehicle); higher = less cytotoxic). Conditions: 1 µM; 72 h.
O=C(NC1CCN(CCCCC2(C(=O)NCC(F)(F)F)c3ccccc3-c3ccccc32)CC1)c1ccccc1-c1ccc(C(F)(F)F)cc1 [Lomitapide] was tested, and the cell viability was 92.2.
CCCCCCCCOc1ccccc1C(=O)Nc1ccc(C(=O)OCC[N+](C)(CC)CC)cc1.[Br-] [Otilonium Bromide] was tested, and the cell viability was 91.3.
For COc1cc(Nc2c(C#N)cnc3cc(OCCCN4CCN(C)CC4)c(OC)cc23)c(Cl)cc1Cl [Bosutinib (SKI-606)], the cell viability was 61.1.
For CNC(=O)c1cc(Oc2ccc(NC(=O)Nc3ccc(Cl)c(C(F)(F)F)c3)c(F)c2)ccn1 [Regorafenib], the cell viability was 103.
Compound COC1=C(OC)C(=O)C(CCCCCCCCCCO)=C(C)C1=O [Idebenone] has a cell viability of 91.1.
In the case of Nc1ncn(C2OC(CO)C(O)C2O)c(=O)n1 (stereo not given) [5-Azacytidine], the cell viability was 91.5.
In the case of CC(C)C[C@H](NC(=O)[C@H](Cc1ccccc1)NC(=O)c1cnccn1)B(O)O [Bortezomib], the cell viability was 32.8.
CC(C)Nc1cc(-c2c[nH]c(C(=O)NC(CO)c3cccc(Cl)c3)c2)c(Cl)cn1 (stereo not given) showed a cell viability of 84.8.
For COc1cc(Nc2ncc(F)c(Nc3ccc4c(n3)N(COP(=O)(O)O)C(=O)C(C)(C)O4)n2)cc(OC)c1OC [Fostamatinib (R788)], the cell viability was 116.
For CNCCCC12CCC(c3ccccc31)c1ccccc12.Cl [Maprotiline HCl], the cell viability was 90.9.
